Compounds with a hit are over-represented: about 10% of the library has one in this group of screens.
BAZ2B inh – inhibitors of human BAZ2B bromodomain. Potency, µM (titrated, usually from 114 µM), for the others: at the top dose activity change, negative = inhibition, actives largely listed as inhibitors. 360,000 tested, 4.4% active. AlphaScreen BAZ2B-H3K14Ac peptide displacement; note: % is set by controls: 0 for no effect and ±100 for the full control effect; nearly all actives have a fitted effect of over 60% in size
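AlphaScreen displacement of biotin-H3(5-23)K14Ac peptide (50 nM final) from BAZ2B (50 nM final) in PBS pH 7.4, 0.01% Tween-20; complex preformed 30 min RT, then compounds (top 110 uM) 30 min RT, beads 20 min dark.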
GLS inh – blocks human kidney-isoform glutaminase activity | O94925 | GLS enzymatic activity, qHTS titration | Potency, µM (doses to about 45.5 µM), for the others: at the top dose activity change, negative = inhibition, hits mostly inhibitors | 410,000 tested, 0.21% active | AID 624170; note: % is set by controls: 0 for no effect and ±100 for the full control effect
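Enzyme dispensed in phosphate buffer (45 mM, pH 8.2, 0.02% Tween-20), compounds pinned in, then 1 mM L-glutamine solution and the glutamate oxidase–HRP–Amplex Red mix added; fluorescence read immediately and again after 30 min at room temperature.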
HP1b binding inh – HP1-beta chromodomain-methylated histone interaction inhibition; AlphaScreen HP1-beta / biotin-H3K9me3 peptide binding; Potency, µM (titrated, usually from 114 µM), inactives show at the highest dose activity change, negative = inhibition, usual class: inhibitors; 390,000 tested, 0.56% active; note: nearly all actives have a fitted effect of over 70% in size
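Compound inhibition of the preformed complex between 50 nM HP1-beta and 50 nM biotinylated H3K9me3 peptide was read by AlphaScreen. Buffer was PBS pH 7.4 with 0.01% Tween-20. Incubations ran 30 min at room temperature, with 10 ug/mL donor/acceptor beads.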
G9a inh – blocks human histone lysine methyltransferase G9a | Q96KQ7 | G9a H3K9 monomethylation, AlphaScreen, 2 h | Potency, µM (top dose mostly 102 µM), inactives show top-dose activity, negative = inhibition, usual class: inhibitors | 350,000 tested, 8.8% active; note: % is set by controls: 0 for no effect and ±100 for the full control effect; nearly all actives have a fitted effect of over 75% in size
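Compounds were preincubated with 20 nM G9a for 15 min, after which biotinylated H3K9 peptide (500 nM) and SAM (20 uM) started a 2 h room-temperature reaction. Monomethylated product was quantified by antibody-based AlphaScreen chemiluminescence.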
JMJD2A Tudor inh – inhibitors of human JMJD2A Tudor domain | O75164 | AlphaScreen JMJD2A-Tudor / H3K4me3 peptide binding | Potency, µM (highest dose often 114 µM), for inactives: at the highest dose activity change, negative = inhibition, actives largely listed as inhibitors | 390,000 tested, 4.4% active | AID 504339; note: % is set by controls: 0 for no effect and ±100 for the full control effect; nearly all actives have a fitted effect of over 50% in size
Active calls of the source: *; ? = inconclusive; / = no result shown; [ ] = another dose, or the depositor's remark. Calls come from the whole dose curve; as a rule, active = well fitted curve in the direction sought with a large enough effect; inconclusive = small, poorly fitted or top-dose-only effect, or another doubt; inactive = no such curve, though single readings can be large; an effect the other way counts as inactive or inconclusive. Potency is the fitted concentration of half-maximal effect.

SMILES | BAZ2B inh | GLS inh | HP1b binding inh | G9a inh | JMJD2A Tudor inh
COC(=O)C(CSCc1ccccc1)NC(=O)CSc1nc(C)cc(=O)[nH]1 (stereo unspecified) | 3% | 1% | -2% | 0% | 50µM*
COc1ccc(N2CCN(CC(O)COc3cc(C)cc(C)c3)CC2)cc1 (stereo unspecified) | 40µM* | 32% | -16% | 40µM* | ?
CCN(CC)CCNC(=O)c1cc(Sc2nnc(C)s2)nc2ccccc12 | -16% | 10% | 12% | -4% | 4%[57.1 µM]
Nc1c(-c2ccccc2)cnc2ncnn12 | 0% | -6% | 24% | 3%[59 µM] | -5%
COc1ccc(Cn2c(CO)cnc2SCc2ccc(F)cc2)cc1 | ? | 0% | 2%[57 µM] | -37%[59 µM] | -31%
ClCc1csc(N/N=C/c2cccs2)n1 | -35% | / | / | ? | /
COc1ccc(-c2nnc(SCC#CCO)o2)cc1OC | -2% | 1% | -6% | 16µM* | ?
O=C1OC2(CCCCC2)OC(=O)C1=CNc1nc2ccccc2s1 | ? | 0% | 29% | ? | -21%
Cn1c(=O)c(=O)n(C)c2cc(N3CCCC3)c(NS(=O)(=O)c3ccc(F)cc3)cc21 | -17%[57.1 µM] | -14% | 50% | 40µM* | -24%
CCc1ccc(Nc2n[n+](-c3ccccc3)c(-c3cc(OC)c(OC)cc3Br)s2)cc1 | 32µM* | 1% | -6% | ? | 79µM*
O=C(Cc1cccs1)N1CCN(c2ccc(F)cc2)CC1 | 4% | 27% | 25% | 9%[59 µM] | -1%
CC(=O)NC1=NN(C(C)=O)C(C)(c2cccnc2)S1 (stereo unspecified) | 5% | 1% | 0% | 45µM* | -8%
COc1ccc(N2CCN(C(c3ccccc3OC)c3nnnn3Cc3ccco3)CC2)cc1 (stereo unspecified) | 40µM* | 25% | -47% | ? | 50µM*
COc1cccc(C(c2sc3ncnn3c2O)N2CC(C)OC(C)C2)c1 (stereo unspecified) | -1% | 1% | 33% | -10%[59 µM] | -4%
Cc1ccc(S(=O)(=O)/N=C/c2c(O)ccc3ccccc23)cc1 | -9% | 22% | -10% | 4µM* | ?
CCC(C)(C)n1nnnc1C(c1ccc(C)cc1)N1CCCC1 (stereo unspecified) | -8% | 0% | 26% | -2% | -10%
C=CCOc1ccc(CNc2ccc3[nH]c(=O)[nH]c3c2)cc1OCC | -29% | ? | -16% | ? | ?
COc1ccccc1Nc1nc(-c2sc(NC(=O)c3cccc(Cl)c3)nc2C)cs1 | ? | / | / | 32µM* | /
CCCOc1ccc(/C=C/C(=O)O)cc1OC | / | 0% | 54% | 15% | -4%
O=C(O)c1ccc(/C=N/O)cc1 | 3% | -1% | 9% | / | -3%
Cc1cnc(NC(=O)c2sc3ccccc3c2Cl)s1 | -1% | -16% | 26% | 16% | -3%
CCOC(=O)CCCCC(=O)c1[nH]c(=O)[nH]c1CSCCO | 13µM* | -1% | -30% | ? | 79µM*
COC(=O)CSc1nc2c(c(-c3ccc(C)o3)c1C#N)CCCC2 | -7% | 5% | 17% | ? | 47%
CC(=O)N1CCc2cc(Br)cc(S(=O)(=O)N3CCN(c4ccccn4)CC3)c21 | 7% | -12% | ? | -7% | 79µM*
Cc1ccccc1NC(=O)CN1CCN(c2ccc(F)cc2)CC1 | / | 14% | / | / | /
SMILES | BAZ2B inh | GLS inh | HP1b binding inh | G9a inh | JMJD2A Tudor inh
CCOc1ccc(NS(=O)(=O)c2ccc3c(c2)NC(=O)CCS3)cc1 | -1% | 1% | 12% | 3%[59 µM] | -8%
Cc1ccsc1-c1n[nH]c(=S)n1C1CCCCC1 | -8% | 5% | ? | 1.6µM* | 35µM*
COc1cccc(C2=CC(c3ccc(C)cc3)n3ncnc3N2)c1 (stereo unspecified) | 10% | / | / | 40µM* | /
Cc1ccc2[nH]c3c(=O)n(Cc4ccncc4)cnc3c2c1 | 50µM* | 0% | 32% | -5% | -11%
CCN(CC)CC(O)CN(c1ccccc1)S(=O)(=O)c1ccc2ccccc2c1 (stereo unspecified) | -17% | 1% | -3% | 17% | -19%
CCOC(=O)C1(c2csc(N)n2)COC(=O)C1 (stereo unspecified) | -32% | 23% | 18% | ? | -8%
Cc1ccn2c(Nc3ccccc3C)c(-c3ccc(N4CCOCC4)cc3)nc2c1 | ? | -7% | -8% | 10µM* | 45µM*
CCC1(c2ccccc2)NC(=O)N(CC(=O)Nc2ccc(Cl)c(S(=O)(=O)N3CCCCC3)c2)C1=O (stereo unspecified) | -6% | -3% | -2% | -4%[12.7 µM] | -26%
CC1CN(C(=O)CCc2cc(C(C)(C)C)c(O)c(C(C)(C)C)c2)CC(C)O1 (stereo unspecified) | 1% | -11% | 52% | 77% | -12%
CC1=C(C(=O)Nc2ccc(Cl)cc2C(=O)N2CCC(C(N)=O)CC2)SCCO1 | -14% | -1% | 28% | 35% | -3%
O=c1c2c(O)cc(O)cc2oc2ccc(O)c(O[C@@H]3O[C@H](CO)[C@@H](O)[C@H](O)[C@H]3O[C@H]3O[C@H](CO)[C@@H](O)[C@H](O)[C@H]3O)c12 | 3% | 24% | 2% | -3%[12.7 µM] | -14%
CCOc1ccc(C(=O)OC(C)CN2CCN(C)CC2)cc1 (stereo unspecified) | -18% | 17% | -10% | ? | 79µM*
OCCNc1nc(Nc2ccc(O)cc2)nc2ccccc12 | ? | 20% | -7% | ? | ?
NC(=O)c1ccccc1N=Cc1cccnc1 | / | 1% | 38% | / | 2%
Nc1nc(O)c(N=Nc2ccc(S(N)(=O)=O)cc2)c(=O)[nH]1 | 3% | -10% | 32% | ? | -3%
CN1c2ccccc2C(C)(C)C12C=Cc1cc(O)ccc1O2 (stereo unspecified) | 45µM* | ? | ? | / | 45µM*
O=c1c2cc(NC(=S)NCCN3CCCCCC3)ccc2nc2n1CCCCC2 | -21% | -16% | 6% | ? | -32%
COc1ccc(/C=N/NC(=O)c2[nH]c3ccc(Cl)cc3c2-c2ccccc2)c(C(=O)O)c1OC | -26% | -18% | 0% | -21% | ?
O=C(O)CC/C(=N/NC(=O)c1cn(-c2ccccc2)nc1-c1ccccc1)C(=O)O | ? | 12% | 14% | 35µM* | ?
CC(/C=C1\SC(=S)N(CCCC(=O)Nc2ccc(C(=O)O)c(O)c2)C1=O)=C\c1ccccc1 | ? | 30% | ? | ? | 40µM*
